Assay results: PubChem BioAssay AID1377 (University of Pittsburgh Molecular Library Screening Center, 2008)
Screen size: about 220,000 compounds; about 830 (0.38%) were called active. The list comes from a sample in which actives are over-represented; it also holds similar structures and randomly drawn compounds. Unmarked numbers belong to inactive results.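 The calls were made as follows: active = activation, scaled between plate controls, above about 75% (limit read from the data); inactive = activation under that limit.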

assay: rescue of L929 cells from zVAD death – primary screen (AID 1377); settings: L929 zVAD necroptosis rescue, ATP luminescence, 24 h, at 10 µM, hits give high values; with zVAD 60 µM unless noted;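 also: 0% = zVAD with DMSO and 100% = DMSO alone without zVAD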

SMILES | viability rescue
O=C(c1ccco1)N1CCN(CCOc2ccccc2)CC1 | -0.6%
c1ccc2c(c1)CSc1sccc1C2=C1CCNCC1 | 1.55%
CC(C)=CCN1CCN(Cc2ccc(Oc3ncccn3)cc2)CC1CCO (configuration not stated) | -0.77%
O=C(/C=C/c1ccccc1)c1ccccc1O | 1.78%
Cc1cccc(NC(=O)Nc2ccc3c(c2)OCO3)n1 | 75.5% (active)
O=C(Cc1coc2ccc3ccccc3c12)NCc1cccs1 | 0.48%
COC(=O)C1=C(C(=O)OC)[C@@H]2N(C)c3ccccc3[C@@]23C[C@@H](C(=O)OC)N(C(C)=O)C3=N1 | 0.26%
NC1=NC[C@@H](Cc2ccc(O)cc2)N1CC1CCCCC1 | 0.84%
CCc1ccc(C2C(C#N)=C(N)N(N3CCOCC3)C3=C2C(=O)CC(C)(C)C3)s1 (configuration not stated) | -0.95%
Cc1csc(NC(=O)Nc2ccccc2[N+](=O)[O-])n1 | 0.75%
NNC(=O)c1ccc(Cl)cc1Cl | 0.33%
CCc1c(SCCC(=O)O)nc2ccccc2c1C | 5.34%
O=C(c1ccco1)N1CCN(C(=O)c2ccc(COc3ccc(F)cc3)o2)CC1 | 77.8% [with zVAD 20 µM] (active)
Cc1ccc(S(=O)(=O)N(C)CC(=O)OCC(=O)Nc2ccccc2)cc1 | 0.76%
COc1ccccc1-n1cnc2cc(C(=O)NCC3CCCO3)ccc21 (configuration not stated) | 1.84%
Cc1nccn1CC(=O)N/N=C/c1ccc(O)c(O)c1 | 0.09% [with zVAD 20 µM]
O=C(C/C(=N\NC(=O)c1ccccc1Br)C(F)(F)F)c1cccs1 | 0.26%
C[C@@H]1C[C@@H]2O[C@H]2/C=C\C=C\C(=O)Cc2c(Cl)c(O)cc(O)c2C(=O)O1 | 83% (active)
COc1ccc2nc(NC(=O)c3ccc(Br)s3)sc2c1 | 0.35%
COc1ccc(N=Cc2c(O)[nH]c3ccccc23)cc1OC | 76.4% [with zVAD 20 µM] (active)
CCN(c1ccccc1)S(=O)(=O)c1ccc(C(=O)Nc2nccs2)cc1 | 0.94%
Nc1ccc(Nc2ccccc2)cc1 | 0.51% [with zVAD 20 µM]
CC(=O)c1cc(C#N)c(SCC(=O)C(C)(C)C)nc1C | 0.46%

SMILES | viability rescue
CCOC(=O)N1CCN(C(=O)COc2ccc(Cl)cc2C)CC1 | 0.53%
C=CCNC(=O)CC12CC3CC(C1)CC(CC(=O)NCC=C)(C3)C2 | 0.48%
CC(=O)Nc1ccc(NC(=S)NC(=O)/C=C/c2ccccc2)cc1 | 80.5% (active)
COc1cc(/C=N\Nc2nc(-c3cccs3)c(NC(C)=O)s2)ccc1O | 2.98%
O=C(O)CCn1c(O)c(C=C2N=c3ccccc3=N2)sc1=S | -0.21%
COc1cccc(/C=N/NC(=O)CNC(=O)c2ccc(S(=O)(=O)N3CCOCC3)cc2)c1OC | 0.08%
CC(=O)Nc1cccc(-c2csc(Nc3cccc(C)n3)n2)c1 | 0.49% [with zVAD 20 µM]
Cc1ccc(C)c(NC(=O)C2Cc3ccccc3CN2C(=O)OCc2ccccc2)c1 (configuration not stated) | 0.1% [with zVAD 20 µM]
COc1cc(N=Cc2c(O)[nH]c3ccccc23)cc(OC)c1OC | 78.4% [with zVAD 20 µM] (active)
CC(=O)Nc1cccc(-c2cnc3ccccc3n2)c1 | 82.7% (active)
CC(NC(=S)NC1CCCCC1)C(c1ccccc1)N1CCOCC1 (configuration not stated) | -0.76%
Cc1ccc(NC(=O)c2ccc(Oc3ncccn3)cc2)cc1 | 3.02%
COc1ccc(Nc2nc(NCc3ccco3)nc(N/N=C/c3ccccc3Cl)n2)cc1 | 0.33%
Cc1ccc(C(=O)Cn2cccn2)cc1 | 1.57%
Cc1[nH]c(=O)c(C(=O)/C=C/c2ccccc2)c2c1CCCC2 | 79.8% [with zVAD 20 µM] (active)
COc1ccccc1/C=C/CN1CCC(CO)(Cc2ccccc2)CC1 | 0.85%
CC(C)C(=O)Nc1ccc2c3c(cccc13)CC2 | 1.59% [with zVAD 20 µM]
NC(=O)C[n+]1cccc(C(N)=O)c1 | 1.24%
COCC(=O)N=Nc1c(O)[nH]c2ccccc12 | -0.49% [with zVAD 20 µM]
O=C(Cn1cnc2ccccc2c1=O)Nc1cccc(S(=O)(=O)N2CCCCC2)c1 | 2.04%
Cc1nnc(OCC(=O)NCCC2=CCCCC2)c2ccccc12 | 0.41%
CC1CCCC(C)N1/N=C/c1ccccc1OC(F)F (configuration not stated) | 2.14%
COc1ccc(C(CCN(Cc2ccc(OC)c(OC)c2)C(=O)CCl)c2ccccc2)cc1 (configuration not stated) | 36.4% [with zVAD 20 µM]

SMILES | viability rescue
CC(=O)c1ccc(S(=O)(=O)N2CCN(C(=O)/C=C/c3ccc4ccccc4n3)CC2)cc1 | 75.2% (active)
Cc1csc(NC(=O)NC2(C(F)(F)F)Oc3ccccc3O2)n1 | 78.5% [with zVAD 20 µM] (active)
O=C(COc1cccc(-n2cnnn2)c1)NCCC1=CCCCC1 | 78.2% [with zVAD 20 µM] (active)
CC(C)OCCCNc1ncnc2c1[nH]c1ccc(F)cc12 | 4.34% [with zVAD 20 µM]
CN(C(=O)CCn1c(=S)oc2ccccc21)C1CCCCC1 | 0.16%
Cc1ccc(Nc2nnc(SCc3ccccc3)s2)cc1 | 1.32% [with zVAD 20 µM]
COc1cccc(Nc2nc(N)c([N+](=O)[O-])c(NCc3ccco3)n2)c1 | -0.44%
CC(=O)c1ccc(S(=O)(=O)N2CCN(c3nc4c(C)c(C)ccc4cc3C#N)CC2)cc1 | 1.16%
COc1ccc2nc(Nc3nc4ccc(NC(C)=O)cc4s3)sc2c1 | 0.58%
COc1cc([C@H](Cc2ccccc2)NC(C)=O)oc(=O)c1 | -0.39%
O=C(COC(=O)c1ccc(Cl)nc1)NCc1cccs1 | 1%
CC(C)NC(=S)NN=C1CCCCCCCCCCC1 | 0.38%
CCOC(=O)C1(CCOc2ccccc2)CCN(C(=O)c2cncs2)CC1 | -0.01%
O=C(Nc1cccc(F)c1)N1C2CCC1CC(O)(c1cccnc1)C2 (configuration not stated) | 0.67%
Cn1c(C(=O)NCCCN2CCN(c3cccc(Cl)c3)CC2)cc2c(=O)n(C)c3ccccc3c21 | 4.61%
CC(=O)NCCC(=O)Nc1cc(S(=O)(=O)N2CCOCC2)ccc1N1CCOCC1 | 0.76%
Brc1cc(/C=N/n2cnnc2)oc1Br | 0.56%
COc1ccc(-c2csc(Nc3ccc(O)cc3)n2)cc1 | 93% (active)
O=C(Nc1cccc2c1N(C(=O)c1ccco1)CCC2)c1ccco1 | -0.96%
CCOc1ccc(Nc2nc(Cl)nc(N3CCN(c4ccc(OC)cc4)CC3)n2)cc1 | 0.74%
CCn1c(SCC(=O)Nc2nc3ccc(OC)cc3s2)nnc1-c1ccoc1C | 88.1% [with zVAD 20 µM] (active)
CC(=O)Nc1cccc(C(=O)Nc2nc(C)cs2)c1 | -1.49%
COc1ccccc1OCc1ccc(C(=O)N2CCN(C)CC2)o1 | 0.99%

SMILES | viability rescue
COc1ccc(C(=O)NNC(=O)c2cnccn2)cc1[N+](=O)[O-] | -0.17%
Cc1ccc2cc(/C=N/Nc3ccc(C(=O)O)cc3)c(Cl)nc2c1 | 1.59%
NC(=O)C1(N2CCCCC2)CCN(C2CC(=O)N(Cc3ccc(N4CCCC4=O)cc3)C2=O)CC1 (configuration not stated) | 0.13%
COc1ccc(-c2cc(C(=O)NC(Cc3c[nH]c4ccccc34)C(=O)O)c(C)o2)cc1OC (configuration not stated) | 1.33%
COc1ccc(CNC(=O)CN2CCC(n3nnc4cc(F)ccc43)CC2)cc1 | -0.59%
CC(=O)Nc1ccc(S(=O)(=O)NCC(=O)OCc2cc(=O)oc3ccc4ccccc4c23)cc1 | 0.62%
O=C(Nc1ccccc1)Nc1ccc(C(F)(F)F)cn1 | 16.8%
COC(=O)c1[nH]c2ccccc2c1NS(=O)(=O)c1ccc(OC)cc1OC | -0.08%
Cc1cc(C(=O)NNS(=O)(=O)c2ccccc2C(F)(F)F)nn1C(C)(C)C | 0.49%
CC(=O)NC1C(Oc2ccc(C=O)cc2)OC(COC(C)=O)C(OC(C)=O)C1OC(C)=O (configuration not stated) | 1.66%
Clc1ccc2nc(-c3ccccc3)nc(C(Cl)Cl)c2c1 | 37.5%
NC(=O)COC(=O)/C=C/c1ccc2ccccc2n1 | 10.8%
CC(C)(C)NC(=O)C(=O)NCc1ccncc1 | 0.53%
Cc1cccc(-n2nc3c(c2NC(=O)c2ccc(Br)o2)CSC3)c1C | 0.18% [with zVAD 20 µM]
CCC(=O)c1ccc(OCC(=O)Nc2ccc3nc(C)sc3c2)cc1 | 0.76%
COC(=O)c1cccnc1NC(=S)NC(C)C | -0.14%
CCOC(=O)N1CCN(C(=O)CNC(=O)Cc2ccc(Cl)cc2)CC1 | 80.3% (active)
Cc1cc(NC(=O)Nc2ccccc2)n(-c2ccccc2)n1 | 0.11% [with zVAD 20 µM]
Cn1c(=O)c2c(nc(NCc3ccccc3)n2CC(N)=O)n(C)c1=O | -0.38%
Cc1cc(NC(=O)Nc2ccc(Cl)cc2)n(-c2ccccc2)n1 | 22.9%
Cc1cc(C)nc(-n2nc(C)cc2NC(=O)c2ccc(F)cc2F)n1 | 0.15%
CCN(CC)S(=O)(=O)c1ccc(NC(=O)c2cccnc2Cl)c(NC(=O)c2cccnc2Cl)c1 | 82.2% (active)
COc1ccc(CN2C(=O)C(C)S/C2=N/N=C/c2ccco2)cc1 (configuration not stated) | 0.28%
